IL1B secr inh = qHTS for Inhibitors of Inflammasome Signaling: IL-1-beta AlphaLISA Primary Screen; THP-1 LPS/ATP IL-1B secretion, AlphaLISA, 16 h; active compounds read low; activity change, % at 57.5 µM; 360,000 tested, 4.7% active; AID 743279, 2014; in the data active = activity change below about -50%; inconclusive = mostly about -30% to -49%
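Secreted IL-1B measured by AlphaLISA bead assay after 16 h compound exposure of THP-1 cells; compounds (final up to 57.5 uM) added 1 h before LPS (250 ng/mL) and ATP (1.25 mM) stimulation; lower signal means less secretion.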
KB-V1 MDR tox = qHTS assay for MDR1-selective chemotherapeutics: Primary screen using the drug-selected MDR subline cells KB-V1; KB-V1 MDR cells viability, CellTiter-Glo, 72 h; Potency, µM (top dose mostly 46.1 µM), usual class: cytotoxic; 400,000 tested, 3.4% active; note: potency is the fitted concentration of half-maximal effect; nearly all actives have a fitted effect of over 60% in size
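Drug-selected KB-V1 cells, grown in DMEM lacking phenol red with 10% FBS, receive compound titrations; after three days at 37 degrees C, surviving cell ATP is quantified by CellTiter-Glo luminescence and responses normalized and curve-fitted.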
KB-3-1 tox = qHTS assay for MDR1-selective chemotherapeutics: Primary screen using the parental adenocarcinoma cell KB-3-1 | 400,000 tested, 1.4% active | KB-3-1 viability, CellTiter-Glo ATP luminescence, 72 h | Potency, µM (series often up to 46.1 µM), actives largely listed as cytotoxic | AID 1347075, 2019; note: potency is the fitted concentration of half-maximal effect; nearly all actives have a fitted effect of over 60% in size
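Multi-concentration cytotoxicity screen in KB-3-1 cells grown in DMEM lacking phenol red with 10% FBS. After 72 h at 37 °C with compound, ATP-dependent luminescence was recorded.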
HT1080NT lethal = qHTS for induction of synthetic lethality in tumor cells producing 2HG: qHTS for the HT-1080-NT fibrosarcoma cell line. HT-1080-NT fibrosarcoma viability, CellTiter-Glo ATP luminescence, 48 h. Potency, µM (titrated, usually from 46.1 µM), without a hit: at the top dose activity, negative = less viability, usual class: cytotoxic. 360,000 tested, 1.6% active. AID 686970, 2013;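 note: NT is the 2HG producing partner of a matched IDH1 knockdown line; potency is the fitted concentration of half-maximal effect; 0% = DMSO-treated cells and -100% = media-only wells without cells; nearly all actives have a fitted effect of over 55% in size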
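Fibrosarcoma NT cells, 750 per well in 5% FBS RPMI, were exposed to compound for 48 hours. Viability: CellTiter-Glo luminescence.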
HT1080 IDH1KD tx = qHTS for induction of synthetic lethality in tumor cells producing 2HG: qHTS for the HT-1080-IDH1KD cell line | AID 686971, 2013 | HT-1080 IDH1 knockdown viability, ATP luminescence, 48 h | Potency, µM (doses to about 46.1 µM), without a hit: at the top dose activity, negative = toxicity, most hits filed as cytotoxic | 360,000 tested, 2% active;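 note: potency is the fitted concentration of half-maximal effect; 0% = DMSO wells and -100% = cell-free medium wells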
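HT-1080-IDH1KD cells (IDH1 knocked down), 750/well in RPMI with 5% FBS, treated with compound 48 h at 37 degrees C. Viability by CellTiter-Glo luminescence, normalised to DMSO and no-cell wells; concentration-response curves classed.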
Numbers without * were called inactive; i = inactive; ? = inconclusive; . = no result shown. Hits are enriched below; roughly 8.8% of the tested compounds scored in any of these assays. Unless noted, calls come from the whole dose curve; as a rule, active = well fitted curve in the direction sought with a large enough effect; inconclusive = small, poorly fitted or top-dose-only effect, or another doubt; inactive = no such curve, though single readings can be large; an effect the other way counts as inactive or inconclusive. Unless noted, % is set by controls: 0 for no effect and ±100 for the full control effect.

SMILES	IL1B secr inh	KB-V1 MDR tox	KB-3-1 tox	HT1080NT lethal	HT1080 IDH1KD tx
CCOC(=O)C1=Nc2ccccc2C1=[N+]=[N-]	-71.1*	2.59µM*	?	-25.4%	?
COc1ccc(OC)c(NC(=O)CCC(=O)Nc2nnc(C(C)C)s2)c1	16.4	i	i	16.0%	21.7%
COc1ccccc1C1NC(c2ccc3c(c2)OCO3)=CC(c2cc(Cl)ccc2O)N1 (stereo unspecified)	.	i	i	.	.
COCCn1c(SCC(=O)NC2CCCCC2)nnc1-c1ccncc1	4.8	i	i	8.3%	14.7%
Cc1ccc(S(=O)(=O)NCC(=O)NCC(=O)N(C)Cc2ccc3ccccc3c2)cc1C	-52.0*	13µM*	?	?	-13.8%
C=CCNC(=O)c1cc(-c2ccncc2)nc2c(C)cc(C)cc12	-29.3	i	i	?	-2.3%
C/C(O)=C(/C#N)c1nc2ccccc2[nH]1	-13.6	?	i	0.3%	-0.5%
Cc1ccc(F)c(S(=O)(=O)NC(=O)C2(C)CCN2C(=O)c2ccc(C3CCCCC3)cc2)c1 (stereo unspecified)	33.8	i	i	-17.7%	-1.3%
Cc1ccc(C(=O)Nc2ccc(Br)cc2)cc1S(=O)(=O)N1CCOCC1	.	4.11µM*	10.3µM*	.	.
CC(=O)c1nnn(-c2nc(N)nc(N(c3ccccc3)c3ccccc3)n2)c1C	37.6	10.3µM*	i	-0.6%	12.9%
CC(C)c1ccc(O)c(NC(=S)NC(=O)c2ccc3c(c2)OCO3)c1	0.0	i	i	?	14.6µM*
Clc1cccc(-n2ncc3c(NC4CCCCC4)ncnc32)c1	.	i	?	.	.
O=C(Nc1ccc(Nc2ccccc2)cc1)c1c(F)c(F)c(F)c(F)c1F	-68.4*	?	i	-2.7%	?
CCOC(=O)Nc1ccc(C(=O)/C=C/c2ccccc2)cc1	-88.3*	i	i	?	?
O=C(O)c1cccs1	.	i	i	.	.
O=C(NCC12CC3CC(CC(C3)C1)C2)c1cc2n(n1)C(C(F)(F)F)CC(c1ccco1)N2 (stereo unspecified)	-87.4*	i	i	?	-21.7%
CN(C)CCN(Cc1ccccc1)C(c1cc2ccccc2o1)c1nnnn1C(C)(C)C (stereo unspecified)	-54.3*	?	?	?	?
O=C(NCc1ccccc1)c1ccc(C(=O)N(C2CCCCC2)C2CCCCC2)cc1	?	23.1µM*	?	0.7%	-18.7%
COc1ccc(Cn2c(=O)c3[nH]cnc3n(-c3ccccc3C)c2=O)cc1	35.5	?	16.4µM*	11.6µM*	11.6µM*
O=C(c1ccc(N2CCN(C(=O)c3ccccc3Br)CC2)cc1)c1cccc(F)c1	-23.3	5.8µM*	?	-24.2%	?
O=C(/C=C/c1cccc(O)c1)c1ccc(N2CCOCC2)cc1	-94.5*	i	?	-7.3%	-27.5%
COc1cccc(NC(=O)Nc2ccc3nsnc3c2)c1	-56.3*	?	i	2.8%	3.5%
C[C@@H]1CN([C@H](C)CO)C(=O)c2cc(Br)cnc2O[C@@H]1CN(C)Cc1ccc(-c2ccccc2)cc1	-10.4	?	?	?	-1.3%
CSc1ccc(CN2CCC(CO)(Cc3ccc(Cl)cc3)CC2)cc1	-94.2*	?	?	?	-23.1%
O=C(c1ccco1)N1CCN(CC(=O)N2CCCc3c2c(=O)oc2ccc(O)cc32)CC1	0.8	i	i	4.8%	1.9%
O=C(CN1C(=O)NC2(CCCC2)C1=O)OCc1c(F)cccc1Cl	-1.3	i	i	-2.6%	13.8%
COc1cccc(/C=C/C(=O)c2ccc(C)c([N+](=O)[O-])c2)c1	-82.9*	i	i	?	-23.9%
Cc1cc(C)cc(NC(=O)C2CCC(CNS(=O)(=O)c3ccc4c(c3)C(C)(C)C(=O)N4C)CC2)c1 (stereo unspecified)	.	i	18.4µM*	.	.

Source: PubChem (National Center for Advancing Translational Sciences (NCATS))
